Cycloheximide cs = counter-screen for Shiga toxin inhibitors: cycloheximide protein synthesis inhibition | cell reporter, cycloheximide protein synthesis inhibition counterscreen | max response, % | actives 12% (n = 300,000) | AID 2314; in the data active means max response mostly above about 13%, no sharp cut-off; inactive means mostly below about 14%; further: read at 38.3 µM for the half of the compounds with a filed dose; 0% is about no effect
Pf growth 48h = inhibits P. falciparum growth in the first generation, 48 h; P. falciparum luciferase growth in erythrocytes, 48 h; Potency, µM (titrated, usually from 28.7 µM), for the others: at the highest dose activity change, negative = inhibition, most hits filed as inhibitors; actives 5.9% (n = 310,000); further: potency means the concentration at half of the fitted maximal effect; on the % scale 0 is the no-effect control and ±100 the full control effect
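Here the parasites carry a stable luciferase gene and grow inside erythrocytes in Albumax-based RPMI medium with compound for one erythrocytic cycle. Activity is scored as loss of luminescent signal.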
Pf growth 96h = P. falciparum growth inhibition at 96 hours. P. falciparum luciferase reporter growth, 96 h. Potency, µM (top dose mostly 28.7 µM), for inactives: at the top dose activity change, negative = inhibition, hits mostly inhibitors. actives 6.9% (n = 320,000); further: potency means the concentration at half of the fitted maximal effect; on the % scale 0 is the no-effect control and ±100 the full control effect
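P. falciparum expressing integrated firefly luciferase, in erythrocytes at 2% hematocrit, 0.05% parasitemia, incubated with compounds 96 h at 37 C, 5% CO2. Growth inhibition read as loss of luminescence; two-generation exposure targets delayed-death apicoplast inhibitors.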
Shiga toxin inh = inhibitors of Shiga toxin in Vero cells. Vero cells, Shiga toxin protein synthesis inhibition reporter. inhibition, % at 38.7 µM. actives 9.2% (n = 290,000); in the data active means inhibition mostly above about 28%, no sharp cut-off; inactive means mostly below about 43%; further: 0% is about no effect
LmPK inh = blocks Leishmania mexicana pyruvate kinase activity. Q27686. purified LmPK, Kinase-Glo ATP luminescence, 1 h. Potency, µM (titrated, usually from 57.5 µM), without a hit: top-dose activity change, negative = inhibition, hits mostly inhibitors. actives 0.37% (n = 290,000). AID 1721; further: potency means the concentration at half of the fitted maximal effect; on the % scale 0 is the no-effect control and ±100 the full control effect
Target sequence (Q27686 whole entry, looked up): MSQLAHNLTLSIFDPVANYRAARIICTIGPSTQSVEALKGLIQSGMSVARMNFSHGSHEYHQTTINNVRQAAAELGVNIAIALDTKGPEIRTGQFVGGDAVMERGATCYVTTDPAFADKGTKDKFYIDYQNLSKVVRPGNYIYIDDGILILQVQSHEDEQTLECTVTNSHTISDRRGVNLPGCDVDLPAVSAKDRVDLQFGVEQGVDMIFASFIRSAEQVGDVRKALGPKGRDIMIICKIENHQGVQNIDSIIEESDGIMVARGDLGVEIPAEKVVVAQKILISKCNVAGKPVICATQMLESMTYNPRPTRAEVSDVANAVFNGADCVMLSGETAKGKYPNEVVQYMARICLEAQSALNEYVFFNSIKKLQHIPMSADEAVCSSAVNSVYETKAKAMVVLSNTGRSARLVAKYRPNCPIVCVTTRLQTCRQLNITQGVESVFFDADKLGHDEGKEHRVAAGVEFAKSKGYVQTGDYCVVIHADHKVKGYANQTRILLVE
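ATP generated from ADP (0.1 mM) and PEP (0.5 mM) by 0.1 nM LmPK over 1 h at room temperature (pH 7.2 imidazole buffer) was detected by coupled luciferase luminescence. Values were normalized to uninhibited and no-enzyme wells.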
* marks the source's active call; other numbers are inactive results; i = inactive; ? = inconclusive; nt = no result given; + = active, no number. A selection: hits, their analogues and other compounds. The true share with any hit is near 22%. Unless noted, the call rests on the fitted dose curve; in most records, active means well fitted inhibition curve with a large enough effect; inconclusive means small, poorly fitted or top-dose-only effect, or another doubt; inactive means no such curve, though single readings can be large or run the other way.

SMILES	Cycloheximide cs	Pf growth 48h	Pf growth 96h	Shiga toxin inh	LmPK inh
COC(=O)C1=C(c2ccc(OC)c(OC)c2)C[C@@H]2CC[C@H]1N2C(=O)NCc1cccc2ccccc12	nt	0.52µM*	0.23µM*	nt	nt
CC(=O)OC(COC1C[C@@H]2CC[C@@]1(C)C2(C)C)C[N+]1(C)CCCCC1 (stereo not given in full)	-2	3.3µM*	2.9µM*	5	5%
CCCOC(=O)c1c(-c2ccc(C)cc2C)csc1NC(=O)C1C2CCC(O2)C1C(=O)O (stereo not given)	-3	-10%	-9%	-4	4%
O=C(NC1CCCCC1)c1cn(CCN2CCOCC2)c2cc(Cl)ccc2c1=O	-2	nt	nt	-1	nt
Cc1nn(C)cc1C1C2=C(CC(C)(C)CC2=O)N(c2ccccc2)C2=C1C(=O)CC(C)(C)C2	1	nt	3.7µM*	-3	-4%
O=C(NC(=S)NCCC1=CCCCC1)c1cncc(Br)c1	18*	8%	14%	+	2%
Cc1occc1C(=O)NNC(=S)NCc1ccc(Cl)cc1	28*	31%	18%	28	-1%
COC(=O)C1=C(C)N(Cc2ccccc2)C(=NCc2cccc(C(F)(F)F)c2)N[C@H]1c1cccc(C(F)(F)F)c1	-1	?	7%	12	-8%
O=C(CC1SC(=Nc2ccccc2)N(CCc2c[nH]c3ccccc23)C1=O)Nc1ccccc1F (stereo not given)	-3	?	?	-4	6%
COc1ccc2c(c1OC)CN1CCc3cc4c(cc3[C@H]1C2)OCO4	nt	3.7µM*	0.72µM*	nt	nt
Cn1c(=O)c(=O)n(C)c2cc(N3CCOCC3)c(NS(=O)(=O)c3ccc(Br)cc3)cc21	-3	-6%	?	-2	-4%
O=C(NC1CCCCCCC1)c1cnccn1	8	nt	-9%	26	10%
Cc1cc(NC(=O)CN2CCOCC2)n(-c2nc3ccccc3s2)n1	-1	7%	13%	43	4%
COC(=O)/C=C/c1ccc(OC(=O)c2ccncc2)cc1	5	10%	13µM*	-16	-5%
COC(=O)C1=C(NC(=O)c2cccc(OC)c2)CCS1	-2	20%	4.1µM*	-4	-1%
CS(=O)(=O)c1ccc(C(=O)NC2CCCc3ccccc32)cc1 (stereo not given)	10	1%	47%	7	0%
CC(=O)N1c2ccccc2C2CCCC[C@H]21 (stereo not given in full)	nt	-19%	7%	nt	nt
Cc1cc(C)c(C(=O)COC(=O)c2cc([N+](=O)[O-])ccc2NCCO)cc1C	1	-12%	?	-7	1%
CCCCC(Sc1nc(N)c(NC(=O)c2ccco2)c(=O)[nH]1)C(=O)O (stereo not given)	-2	6%	-15%	-13	0%
COc1ccc(-c2c(C)nn3c(N)c(C#N)cnc23)cc1OC	15	0.41µM*	0.33µM*	-5	3%
Cc1cccc(/C=C2\Sc3ccc(C(=O)N4CCC(C(N)=O)CC4)cc3N(C)C2=O)c1	13	?	?	8	7%
COc1ccc(/C=N/NC(=O)c2cc(C)oc2C)cc1OC	9	3%	-21%	5	-13%
O=C(Nc1ccc2nc(-c3ccc4nc[nH]c4c3)[nH]c2c1)c1cccs1	-1	2.6µM*	?	1	-5%
Cc1csc(SC(C)C(=O)NCC2CCCO2)n1 (stereo not given)	nt	10%	-5%	nt	nt
Cc1c(NC(=O)CSc2ccc3ccccc3n2)c(=O)n(-c2ccccc2)n1C	nt	1%	-5%	nt	nt
SMILES	Cycloheximide cs	Pf growth 48h	Pf growth 96h	Shiga toxin inh	LmPK inh
O=C(CSCc1cnn(-c2ccccc2)c1-n1cccc1)NCc1cccs1	-1	nt	4.7µM*	-7	4%
O=C(NCc1ccccc1)C(c1ccncc1)N(C(=O)c1csnn1)c1cccc(F)c1 (stereo not given)	-1	-8%	3%	18	4%
O=C(O)c1cc2ccc3ccccc3c2oc1=O	11	-8%	?	-45	-2%
COc1cc(NC(=O)c2ccc(NS(=O)(=O)c3c(C)noc3C)cc2)cc(OC)c1	-3	?	0.33µM*	17	4%
Cc1nc2ccc(NC(=O)N3CCOCC3)cc2s1	14	17%	nt	45	9%
COc1cc(C(=O)NCc2ccc(-c3nc4ccccc4s3)cc2)cc(OC)c1OC	27*	53%	6%	74*	4%
O=C1OC/C(=C(/O)c2ccc(Cl)cc2)C1=O	7	12µM*	-8%	-4	2%
CC(=O)c1ccc2c(c1)C1C(Cl)C(Sc3ccccc3[N+](=O)[O-])CC1C(c1ccccc1)N2 (stereo not given)	-2	?	?	-3	-8%
OCC(O)/C=N/Nc1nc(N2CCCCC2)nc(N2CCCCC2)n1 (stereo not given)	-4	?	44%	19	7%
CC(C)CNC(=O)c1ccccc1NC(=O)c1ccc(CSc2ccccc2)cc1	9	13µM*	10µM*	-3	-2%
CCC(CO)(C(=O)OC1CC2CCC(C1)N2C)c1ccccc1 (stereo not given)	-1	-20%	12µM*	8	1%
COc1ccc(Nc2ccc(Nc3ccc(OC)cc3)nn2)cc1	1	8%	-10%	-2	0%
O=C(COc1ccc(F)cc1)N1CCCCCCC1	-2	-7%	?	15	1%
Cc1ccc(S(=O)(=O)Cn2nnnc2C(C(C)C)N2CCN(c3nc4ccccc4s3)CC2)cc1 (stereo not given)	1	4.7µM*	?	2	3%
CCCOCC(O)CCc1n[nH]c(=S)n1-c1ccccc1 (stereo not given)	-1	2%	153%	-19	0%
COc1ccccc1NS(=O)(=O)c1ccc(C)c(NS(=O)(=O)c2cc(C(=O)O)cc(C)c2C)c1	1	53%	-6%	-3	0%
CC(C)Cn1c(N)c(C(=O)CSc2nnc(-c3ccco3)n2C)c(=O)n(C)c1=O	nt	5.2µM*	1.3µM*	nt	nt
O=C(Nc1ccc(S(=O)(=O)N2CCOCC2)cc1)C1CCCCC1	-2	-16%	nt	-11	5%
O=C(COC(=O)c1ccc2ncsc2c1)Nc1ncc(Cl)cc1Cl	37*	107%	177%	9	-5%
COc1ccc(N=C2C(=Nc3ccc(OC)cc3)N(c3ccc(N(C)C)cc3)C(=S)N2c2ccc(OC)cc2)cc1	1	5%	nt	-6	3%
CC(=O)c1ccc(N2CCCC2)c(F)c1	17*	43%	nt	81*	-1%
Cc1cc(NC(=O)CCC(=O)N(c2ccccc2)C(C(=O)NC2CCCCC2)c2cccs2)no1 (stereo not given)	-3	?	8.3µM*	-4	3%
COCCNc1ncnc2c1[nH]c1ccccc12	6	-1%	-3%	9	-3%
NC(=O)C1CCN(Cc2ccc(OCc3ccccc3)cc2)CC1	25*	105%	92%	54*	3%
O=[N+]([O-])c1cc(S(=O)(=O)O)cc([N+](=O)[O-])c1NN(c1ccccc1)c1ccccc1	-1	-5%	-9%	-9	0%
CCOC(=O)CN1C(=O)S/C(=C/c2ccc3c(c2)n(C)c(=O)n3C)C1=O	40*	-1%	8%	44*	0%
COCCCNC(=O)c1c(N)n(Cc2ccco2)c2nc3ccccc3nc12	6	?	?	14	5%

Screens (PubChem BioAssay)
